High-throughput results as filed in PubChem.
Compounds with a hit are over-represented: about 2.3% of the library has one in this group of screens.
Giardia killer: Giardia lamblia killing | activity change, % at 7.66 µM, hits read low | Giardia lamblia trophozoite viability | AID 540267 | hit rate 0.15% among 340,000; in the data active = activity change below about -80%; inconclusive = between about -30% and that limit;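 also: parasites exposed to compound for two days anaerobically before the ATP read; % is scaled to controls: 0 for no effect and ±100 for the full control effect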
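Media and compound were dispensed first, then trophozoites at 100 cells/well; plates sat 48 hrs at 37 deg C without oxygen before ATP luminescence reagent was added and read after 15-30 min at room temperature.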
FUS yeast rescue: FUS proteinopathy suppression in yeast. S. cerevisiae FUS-expressing, growth rescue, OD600, 24 h. Potency, µM (series often up to 76.6 µM), hits mostly activators. hit rate 0.24% among 390,000;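 also: potency is read from the fitted curve at half-maximal effect; plate controls were DMSO vehicle for no effect and reference control for full effect; nearly all actives have a fitted effect of over 55% in size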
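Quantitative HTS measuring growth restoration of FUS-toxic yeast. Galactose-induced cells (OD 0.005) were exposed 24hr at 30C to compounds at several concentrations, then absorbance at 600 nm was recorded.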
ELG1 DNA repair: inhibitors of ELG1-dependent DNA repair in HEK293T cells | HEK293T ELG1-luciferase reporter, luminescence, 16 h; DNA damage induced by 5-fluorouridine | Potency, µM (series often up to 46.1 µM), for inactives: top-dose activity change, negative = inhibition, most hits filed as inhibitors | hit rate 2.3% among 330,000 | AID 504467; also: potency is read from the fitted curve at half-maximal effect; % is scaled to controls: 0 for no effect and ±100 for the full control effect; nearly all actives have a fitted effect of over 55% in size
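Quantitative HTS, concentration-response format. 2,000 cells/well co-treated with 5-fluorouridine and compound, 16 hr in 5% CO2 at 37 °C; ONE-Glo luminescence read after 30 min.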
TRPV1 agonist: activates the human vanilloid receptor TRPV1. Q8NER1. TRPV1-expressing cells, Fluo-8 calcium influx, agonist mode. activation, % at 8.33 µM. hit rate 0.19% among 320,000; in the data active = activation above about 80%; inconclusive = between about 30% and that limit; also: 0% is about no effect
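Cells expressing TRPV1 were dye-loaded with Fluo-8 and read kinetically: 10 s baseline, 3 min after compound (agonist portion), then 2 min after EC20 capsaicin (allosteric enhancer portion). Calcium-bound dye fluorescence at 480/520 nm.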
TRPV1 PAM: potentiators of human vanilloid receptor 1 (TRPV1). Q8NER1. AID 540277. potentiation, % at 8.33 µM. TRPV1-expressing cells, Fluo-8 calcium influx, capsaicin EC20 potentiation. hit rate 0.02% among 320,000; in the data active = potentiation above about 80%; inconclusive = between about 30% and that limit; also: 0% is about no effect
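Fluo-8 calcium influx in TRPV1-expressing cells, kinetic read (ex 480/em 520 nm). Compound added and read 3 min for agonist activity, followed by capsaicin at EC20 final and 2 min further read for enhancement.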
ELG1 FLuc counter: luciferase inhibition in cell-free luciferin readout for ELG1 hits; shares compounds with ELG1 DNA repair; cell-free firefly luciferase luminescence counter-screen, ViewLux; Potency, µM (titrated, usually from 46.1 µM), for inactives: top-dose activity change, negative = inhibition, actives largely listed as inhibitors; hit rate 3% among 350; also: potency is read from the fitted curve at half-maximal effect; % is scaled to controls: 0 for no effect and ±100 for the full control effect
ELG1 Luc conf: inhibits ELG1-dependent DNA repair in HEK293T cells, confirmed; shares compounds with ELG1 DNA repair; HEK293T ELG1-luciferase levels, luminescence; cells co-treated with 5-fluorouridine; Potency, µM (top dose mostly 46.1 µM), for the others: at the highest dose activity change, negative = inhibition, hits mostly inhibitors; hit rate 68% among 670; also: potency is read from the fitted curve at half-maximal effect; % is scaled to controls: 0 for no effect and ±100 for the full control effect; nearly all actives have a fitted effect of over 55% in size
ELG1-Luc MMS: inhibits ELG1-dependent repair under MMS stimulation in HEK293T cells; shares compounds with ELG1 DNA repair; HEK293T luciferase-tagged ELG1 level, MMS stimulated; Potency, µM (series often up to 46.1 µM), for the others: at the top dose activity change, negative = inhibition, usual class: inhibitors; hit rate 53% among 670; AID 624249; also: potency is read from the fitted curve at half-maximal effect; % is scaled to controls: 0 for no effect and ±100 for the full control effect; nearly all actives have a fitted effect of over 60% in size
ELG1 5FU viab: confirmation of ELG1 repair inhibitors: viability with 5FU; cell viability with 5-FU, ELG1-dependent repair; shares compounds with ELG1 DNA repair; 670 tested, under 10 active; Potency, µM (titrated, usually from 46.1 µM), for the others: at the top dose activity change, negative = viability loss, most hits filed as cytotoxic;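 also: ELG1-luc HEK293T cells cotreated with 5-fluorouridine at 10 µM final; potency is read from the fitted curve at half-maximal effect; viability measured 16 h after compound addition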
ELG1 MMS viab: confirmation of ELG1 repair inhibitors: viability with MMS. hit rate 33% among 670. shares compounds with ELG1 DNA repair. AID 624251. Cell viability with MMS, ELG1-dependent DNA repair. Potency, µM (top dose mostly 46.1 µM), without a hit: top-dose activity change, negative = viability loss, hits mostly cytotoxic;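 also: ELG1-luc HEK293T cells co-treated with 10 µM MMS; potency is read from the fitted curve at half-maximal effect; viability read 16 h after compound addition; % is scaled to controls: 0 for no effect and ±100 for the full control effect; nearly all actives have a fitted effect of over 60% in size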
ELG1 unstim viab: counter-screen for ELG1 repair inhibitors: unstimulated cell viability; shares compounds with ELG1 DNA repair; cell viability counter-screen, unstimulated, luminescence; Potency, µM (top dose mostly 45.9 µM), without a hit: at the highest dose activity change, negative = loss of viability, most hits filed as cytotoxic; hit rate 8% among 900; AID 624252;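 also: potency is read from the fitted curve at half-maximal effect; compound exposure lasted 16 hours before reading; % is scaled to controls: 0 for no effect and ±100 for the full control effect; nearly all actives have a fitted effect of over 55% in size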
FLuc biochem: counter-screen for ELG1 repair inhibitors: firefly luciferase inhibition. shares compounds with ELG1 DNA repair. purified firefly luciferase, luminescence counter-screen. Potency, µM (series often up to 57.5 µM), for the others: top-dose activity, negative = inhibition, hits mostly inhibitors. hit rate 10% among 350. AID 624253; also: potency is read from the fitted curve at half-maximal effect; % is scaled to controls: 0 for no effect and ±100 for the full control effect
Starred values were filed as active, the others as inactive; i = inactive; u = inconclusive; x = no result shown; [ ] = another dose, or the depositor's remark. Unless noted, calls follow the shape of the dose curve; as a rule, active = well fitted curve in the direction sought with a large enough effect; inconclusive = small, poorly fitted or top-dose-only effect, or another doubt; inactive = no such curve, though single readings can be large; an effect the other way counts as inactive or inconclusive.

SMILES	Giardia killer	FUS yeast rescue	ELG1 DNA repair	TRPV1 agonist	TRPV1 PAM	ELG1 FLuc counter	ELG1 Luc conf	ELG1-Luc MMS	ELG1 5FU viab	ELG1 MMS viab	ELG1 unstim viab	FLuc biochem
Cc1ccc(C(=O)Cn2c3c(sc2=N)CCCC3)cc1	x	x	x	x	x	-2%	x	x	x	x	u	0.092µM*
CCC(C)NC(=O)c1ccc2nc(-c3ccc(OC)c(OC)c3)c(-c3ccc(OC)c(OC)c3)nc2c1 (stereo not drawn)	23	i	0.52µM*	-2	11	9%	1.6µM*	-17%	u	-8%	u	-5%
COc1ccc(-c2nn(-c3ccccc3)cc2/C=C/C(=O)N2CCOCC2)cc1OC	15	i	1.5µM*	u	-15	x	1.4µM*	-16%	u	-10%	u	x
COc1ccc(N2CCN(C(=O)CN3CCN(c4nc(-c5ccc(F)cc5)cs4)CC3)CC2)cc1	-28	i	2.1µM*	4	28	x	14µM*	4µM*	-16%	4.4µM*	u	x
CCOC(=O)c1nc(NCc2ccc(Cl)cc2)c2c(C)noc2n1	x	i	x	x	x	x	x	x	x	x	x	x
COc1ccc(C(=O)Nc2nc(-c3nnn(-c4ccc(F)cc4F)c3C)ns2)cc1	x	i	x	x	x	x	x	x	x	x	x	x
Cc1cccn2c(=O)c3cc(C#N)c(=O)n(-c4nnc(SCc5ccccc5F)s4)c3nc12	x	i	x	x	x	x	x	x	x	x	x	x
CCN1/C(=C/C=C/c2oc3ccc(-c4ccccc4)cc3[n+]2CC)Oc2ccc(-c3ccccc3)cc21	-20	i	12µM*	105*	u	x	x	x	x	x	x	x
Cc1csc(SCC(=O)Nc2cccc3nsnc23)n1	-13	i	2.6µM*	6	6	x	2.8µM*	u	-10%	-5%	-19%	x
CCOc1ccc(C(=O)Nc2ccccc2N2CCN(C(=O)c3ccccc3)CC2)cc1[N+](=O)[O-]	1	x	4.6µM*	8	-1	x	6.3µM*	u	6%	-1%	-15%	x
CCOC(=O)c1cccc(NC(=O)c2oc3c(c2C)-c2nn(CC)cc2CC3)c1	x	i	x	x	x	x	x	x	x	x	x	x
O=C(COc1ccc(C(=O)c2ccccc2)cc1)Nc1cccnc1	-3	i	1µM*	u	-21	x	u	1µM*	-2%	1µM*	u	x
CCOC(=O)C1CCN(c2cc3c(cc2NC(=O)c2ccccc2Br)n(C)c(=O)n3C)CC1	6	i	9.2µM*	17	-12	0%	7.9µM*	u	u	7%	-1%	0%
CCN1C(=O)[C@@H]2[C@@H](c3ccc(-c4ccc(Cl)c(Cl)c4)cc3)N3CCC[C@@]3(C(=O)OC)[C@@H]2C1=O	76	20µM*	2.3µM*	x	x	x	6.3µM*	8.9µM*	u	10µM*	u	x
CN(CCCC(=O)Nc1ccncc1)S(=O)(=O)c1ccc(Cl)cc1	0	i	2.3µM*	-2	-5	18%	-17%	7.9µM*	-7%	7.9µM*	u	-6%
COc1cc2cnc(-c3ccccc3)c(C(=O)c3ccc(OCc4ccccc4)cc3)c2cc1OC	-10	u	2.6µM*	x	x	x	10µM*	13µM*	u	11µM*	0%	x
O=C(N/N=C/c1sc(N2CCOCC2)nc1-c1ccccc1)c1ccccc1F	-6	i	u	-2	-4	x	x	x	x	x	x	x
O=C1NC(c2ccccc2)=C(c2ccc3ccccc3n2)C(c2ccccc2)N1 (stereo not drawn)	2	i	-13%	-1	9	x	x	x	x	x	x	x
COc1ccc(S[C@]2(C(=O)N3CCCC3)CC(=O)N(C(=O)Nc3ccc(C)c(Cl)c3)[C@@H]2c2ccc(OC)cc2)cc1	x	i	x	x	x	x	x	x	x	x	x	x
O=C(CSc1nnc(-c2ccc(O)cc2)o1)Nc1ccccc1Br	-10	i	u	-3	-15	x	x	x	x	x	-2%	x
COC(=O)c1sc(S(=O)(=O)NCC(=O)O)c(C(=O)OC)c1C	-24	i	3%	1	1	x	x	x	x	x	x	x
COc1ccc(C(C(=O)NCC2CCCO2)N(Cc2ccco2)C(=O)c2snc(C(N)=O)c2N)cc1OC (stereo not drawn)	-17	i	-28%	2	4	x	x	x	x	x	x	x
COc1cccc2c(C)cc3nnc(SCC(=O)Nc4ccc(C)cc4)n3c12	x	i	x	x	x	x	x	x	x	x	x	x
O=C(Cn1cnc([N+](=O)[O-])n1)NCc1ccccc1	-3	i	1%	-8	u	x	x	x	x	x	x	x
COc1ccc(C(=O)Nc2cc3c(cc2N2CCCCC2)n(C)c(=O)n3C)cc1OC	-3	i	-7%	30	-17	100%	u	9%	u	-2%	0%	-2%
CCOc1ccc(-c2cc3c(=O)n(Cc4nc(-c5ccc(OCC)c(OC)c5)oc4C)ccn3n2)cc1Cl	x	i	x	x	x	x	x	x	x	x	x	x
COc1ccc(NC(=O)CNC(=O)c2nn(-c3ccc(OC)c(OC)c3)c(=O)c3ccccc23)c(OC)c1	40	i	u	-3	18	x	x	x	x	x	x	x
CCN(CC)C(=O)c1sc2nc(N3CCOCC3)c3c(c2c1N)CCCC3	-5	u	6.5µM*	u	-9	69%	11µM*	-14%	u	-8%	-23%	-9%
COc1ccc(C2CC(c3c(O)cc(C)oc3=O)=NCCS2)c(OC)c1 (stereo not drawn)	-29	i	u	3	1	x	x	x	x	x	-15%	x
COc1ccc(CNC(=O)C(=O)NCC(c2cccnc2)N2CCN(c3ccccc3F)CC2)cc1 (stereo not drawn)	x	i	x	x	x	x	x	x	x	x	x	x
